Assay [1] is described as follows: qHTS for Inhibitors of Plasmodium falciparum (7G8) proliferation (AID 504316). Note: potency is the fitted concentration of half-maximal effect; nearly all actives have a fitted effect of over 65% in size. Summed up:
(§1)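 Erythrocytes infected with P. falciparum line (0.3% parasitemia, 2.5% hematocrit final) incubated with compounds 72 h at 37 °C, 5% CO2; SYBR Green lysis buffer added, fluorescence read next day. Normalized to 0.29 uM artemisinin and DMSO.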

Assay [2] can be described thus: qHTS for Inhibitors of Plasmodium falciparum (CP250) proliferation (AID 504320).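 For activity change, negative = inhibition: plate controls were DMSO vehicle for no effect and 0.29 µM artemisinin control for full effect.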 Note: potency is the fitted concentration of half-maximal effect. Summed up:
as §1

For assay [3], the target named is Atrial natriuretic peptide receptor 1 (Homo sapiens) (UniProt P16066). The assay is described as follows: Natriuretic polypeptide receptor (hNpr1) antagonism - Pilot CMLD screen (AID 1347052; calls by dose curve;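 note: cGMP level read as GloSensor luciferase luminescence after agonist stimulation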; note: potency is the fitted concentration of half-maximal effect;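 for activity change, negative = inhibition: HEK293 cells with hNpr1 stimulated by hNppA peptide at 0.1 nM; series mostly up to about 9.2 µM; % is set by controls: 0 for no effect and ±100 for the full control effect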).
Assay [4] is described as follows: qHTS for Inhibitors of Plasmodium falciparum (HB3) proliferation (AID 504318).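 For activity change, negative = inhibition: 0% = DMSO vehicle and -100% = artemisinin control.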 Note: nearly all actives have a fitted effect of over 60% in size. Note: potency is the fitted concentration of half-maximal effect. Summed up:
as §1

The target in assay [5] is Cytochrome P450 2C9 (Homo sapiens) (UniProt P11712). The assay is described as follows: qHTS Assay for Inhibitors and Substrates of Cytochrome P450 2C9 (AID 883). Note: % is set by controls: 0 for no effect and ±100 for the full control effect; nearly all actives have a fitted effect of over 60% in size. Summed up: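 Turnover of Luciferin-H (100uM, KM) by 10nM human CYP2C9 was measured over 60 min at 37C with NADPH regeneration; inhibitors and some substrates reduce luminescence. Data normalized to sulphaphenazole 57uM.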

The target of assay [6] is Cytochrome P450 3A4 (Homo sapiens) (UniProt P08684). The assay is described as follows: qHTS Assay for Inhibitors and Substrates of Cytochrome P450 3A4 (AID 884). Note: series mostly up to about 57 µM; % is set by controls: 0 for no effect and ±100 for the full control effect; nearly all actives have a fitted effect of over 50% in size. Summed up:
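20 nM human CYP3A4 with 25 uM Luciferin-PPXE (at KM) in 200 mM KPO4, preincubated 10 min with compound; NADPH regeneration started a 60 min RT reaction. Luciferin detected by luminescence, normalized to 57 uM ketoconazole as full inhibition.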

Assay [7] deals with Cytochrome P450 2D6 (Homo sapiens) (UniProt P10635). The assay is described as follows: qHTS Assay for Inhibitors and Substrates of Cytochrome P450 2D6 (AID 891).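 Note: luciferin methyl ether substrate demethylated by CYP2D6 with NADPH regeneration; % is set by controls: 0 for no effect and ±100 for the full control effect; nearly all actives have a fitted effect of over 60% in size.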 Summed up:
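Human CYP2D6 (5 nM) with 30 uM Luciferin-ME EGE (at Km) in 100 mM KPO4, compound preincubated 10 min, then NADPH regeneration system for 60 min at room temperature. Luciferin read by luminescence; normalized to 1.43 uM quinidine.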

Assay [8] deals with Cytochrome P450 2C19 (Homo sapiens) (UniProt P33261). The assay is described as follows: qHTS Assay for Inhibitors and Substrates of Cytochrome P450 2C19 (AID 899). Note: % is set by controls: 0 for no effect and ±100 for the full control effect; nearly all actives have a fitted effect of over 60% in size. Summed up: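 Reactions contain 5nM enzyme, 10uM Luciferin-H EGE (KM) and 50mM KPO4; compound preincubates 10 min at 37C, NADPH regeneration starts turnover for 60 min. Luminescence after detection reagent gives activity.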

Records with an inconclusive call do not appear. A number with no mark means an inactive call. Activity calls are given as the source filed them. Unless noted, calls come from the whole dose curve; as a rule, active = well fitted curve in the direction sought with a large enough effect; inconclusive = small, poorly fitted or top-dose-only effect, or another doubt; inactive = no such curve, though single readings can be large; an effect the other way counts as inactive or inconclusive.

Sequence of Atrial natriuretic peptide receptor 1 (Homo sapiens) (P16066 whole entry, looked up): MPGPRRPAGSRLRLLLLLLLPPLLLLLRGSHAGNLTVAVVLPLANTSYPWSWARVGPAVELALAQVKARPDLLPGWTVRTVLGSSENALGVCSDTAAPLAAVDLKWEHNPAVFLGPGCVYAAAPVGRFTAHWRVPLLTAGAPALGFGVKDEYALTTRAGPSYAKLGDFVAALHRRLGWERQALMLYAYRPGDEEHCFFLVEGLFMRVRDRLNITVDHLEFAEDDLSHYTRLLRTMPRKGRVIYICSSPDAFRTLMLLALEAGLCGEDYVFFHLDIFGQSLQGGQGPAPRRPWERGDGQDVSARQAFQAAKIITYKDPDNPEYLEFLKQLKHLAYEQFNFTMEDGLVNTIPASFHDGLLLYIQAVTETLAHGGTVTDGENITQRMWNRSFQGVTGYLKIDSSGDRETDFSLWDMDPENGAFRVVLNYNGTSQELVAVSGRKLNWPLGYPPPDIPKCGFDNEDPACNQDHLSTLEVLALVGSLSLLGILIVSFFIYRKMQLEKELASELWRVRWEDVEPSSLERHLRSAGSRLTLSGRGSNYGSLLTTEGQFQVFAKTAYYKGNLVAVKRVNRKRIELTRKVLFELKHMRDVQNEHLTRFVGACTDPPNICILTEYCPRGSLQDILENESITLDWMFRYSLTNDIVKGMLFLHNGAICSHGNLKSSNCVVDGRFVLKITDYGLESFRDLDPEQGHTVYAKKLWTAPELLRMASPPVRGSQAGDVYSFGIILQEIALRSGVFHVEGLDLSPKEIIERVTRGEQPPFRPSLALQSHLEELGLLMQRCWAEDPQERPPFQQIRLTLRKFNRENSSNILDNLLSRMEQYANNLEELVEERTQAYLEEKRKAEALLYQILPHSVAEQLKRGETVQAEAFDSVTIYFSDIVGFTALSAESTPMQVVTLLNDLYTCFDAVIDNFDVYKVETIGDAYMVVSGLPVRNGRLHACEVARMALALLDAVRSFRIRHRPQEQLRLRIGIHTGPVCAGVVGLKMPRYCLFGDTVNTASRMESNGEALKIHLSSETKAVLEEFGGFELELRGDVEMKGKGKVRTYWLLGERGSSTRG
Sequence of Cytochrome P450 2C19 (Homo sapiens) (P33261 whole entry, looked up): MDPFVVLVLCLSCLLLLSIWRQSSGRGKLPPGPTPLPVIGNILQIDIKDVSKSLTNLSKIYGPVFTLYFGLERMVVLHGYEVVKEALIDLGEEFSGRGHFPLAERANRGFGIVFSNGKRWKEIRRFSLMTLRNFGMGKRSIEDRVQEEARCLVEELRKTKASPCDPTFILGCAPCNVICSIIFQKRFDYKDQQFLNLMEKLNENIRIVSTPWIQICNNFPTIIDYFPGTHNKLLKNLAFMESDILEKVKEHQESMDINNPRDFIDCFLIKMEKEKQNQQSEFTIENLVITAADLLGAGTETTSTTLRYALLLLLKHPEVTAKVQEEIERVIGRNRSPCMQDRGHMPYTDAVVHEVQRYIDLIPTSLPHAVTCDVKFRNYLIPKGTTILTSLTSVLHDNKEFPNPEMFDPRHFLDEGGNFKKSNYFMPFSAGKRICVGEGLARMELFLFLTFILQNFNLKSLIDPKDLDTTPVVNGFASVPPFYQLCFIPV
Sequence of Cytochrome P450 2D6 (Homo sapiens) (P10635 whole entry, looked up): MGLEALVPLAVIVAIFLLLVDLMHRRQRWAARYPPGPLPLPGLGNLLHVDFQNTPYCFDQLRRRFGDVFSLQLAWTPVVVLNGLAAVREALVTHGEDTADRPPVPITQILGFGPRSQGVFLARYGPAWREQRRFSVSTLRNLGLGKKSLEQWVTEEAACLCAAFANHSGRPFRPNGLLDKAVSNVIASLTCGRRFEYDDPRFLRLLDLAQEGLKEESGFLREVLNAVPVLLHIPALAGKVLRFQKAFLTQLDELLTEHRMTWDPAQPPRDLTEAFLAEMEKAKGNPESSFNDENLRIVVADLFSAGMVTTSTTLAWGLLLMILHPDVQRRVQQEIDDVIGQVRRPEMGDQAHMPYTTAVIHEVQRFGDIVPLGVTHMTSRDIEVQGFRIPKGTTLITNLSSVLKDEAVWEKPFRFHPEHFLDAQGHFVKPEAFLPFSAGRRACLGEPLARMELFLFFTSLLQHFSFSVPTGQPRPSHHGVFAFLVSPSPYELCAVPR
Sequence of Cytochrome P450 2C9 (Homo sapiens) (P11712 whole entry, looked up): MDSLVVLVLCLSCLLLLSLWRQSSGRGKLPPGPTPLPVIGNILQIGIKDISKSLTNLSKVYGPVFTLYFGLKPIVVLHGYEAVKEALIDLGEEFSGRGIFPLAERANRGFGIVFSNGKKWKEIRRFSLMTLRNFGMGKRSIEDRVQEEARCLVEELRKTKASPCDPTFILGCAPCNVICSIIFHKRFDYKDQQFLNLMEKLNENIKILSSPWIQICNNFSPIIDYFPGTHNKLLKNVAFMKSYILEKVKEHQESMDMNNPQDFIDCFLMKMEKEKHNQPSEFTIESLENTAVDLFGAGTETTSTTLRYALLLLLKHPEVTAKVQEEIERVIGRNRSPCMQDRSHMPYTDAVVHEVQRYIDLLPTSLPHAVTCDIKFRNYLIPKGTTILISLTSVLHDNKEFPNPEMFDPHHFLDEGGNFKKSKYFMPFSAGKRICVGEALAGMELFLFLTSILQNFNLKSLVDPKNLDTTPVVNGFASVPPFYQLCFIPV
Sequence of Cytochrome P450 3A4 (Homo sapiens) (P08684 whole entry, looked up): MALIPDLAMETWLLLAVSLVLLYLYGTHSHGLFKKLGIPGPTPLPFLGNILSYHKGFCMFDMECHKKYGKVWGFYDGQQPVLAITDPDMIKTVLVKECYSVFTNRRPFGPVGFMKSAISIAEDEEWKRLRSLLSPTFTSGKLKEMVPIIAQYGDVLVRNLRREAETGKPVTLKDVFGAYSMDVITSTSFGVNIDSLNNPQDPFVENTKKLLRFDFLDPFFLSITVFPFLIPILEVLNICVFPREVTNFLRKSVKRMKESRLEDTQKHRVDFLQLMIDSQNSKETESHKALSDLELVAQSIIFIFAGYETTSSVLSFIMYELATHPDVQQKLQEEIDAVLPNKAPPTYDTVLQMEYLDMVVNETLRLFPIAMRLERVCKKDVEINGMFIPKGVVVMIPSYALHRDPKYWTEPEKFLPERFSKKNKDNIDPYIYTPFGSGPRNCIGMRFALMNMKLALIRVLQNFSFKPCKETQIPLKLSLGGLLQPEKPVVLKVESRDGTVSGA

Turning to `C=C[C@@H](C)[C@](C)(O)c1ccccc1`, the Potency in assay [1] is 1.51 µM (active). Besides, the Potency entry in assay [2] and in assay [3] was “inactive” each time.
Consider `COC(=O)N1C(C=CC=Cc2ccc(OC)cc2)=Cc2ccccc2C1CC(C)=O` (stereo not given), for which the Potency in assay [1] is 1.51 µM (active). The Potency result in assay [2] and in assay [3] was “inactive” in each case.
On to `CCN1C(=NCc2cc(OC)c(OC)c(OC)c2)NC(c2cccc(C(F)(F)F)c2)C(C(=O)OC)=C1C` (stereo not given), for which, in assay [1], the Potency is 1.9 µM (active). Besides, the Potency result in assay [2] and in assay [3] was “inactive” each time.
For the compound `CCC(=O)N1C2=C(c3ccccc3[C@@H]1CC(=O)Nc1ccc3ccccc3c1)[C@H]1C(=O)N(c3ccccc3)C(=O)[C@@H]1[C@H](C)C2`, in assay [1], the Potency was 1.51 µM (active). In addition, the Potency result in assay [2] and in assay [3] was “inactive” in each case.
With `C[C@H]1CC[C@H]2C(=O)O[C@H](COc3ccc(C(C)(C)C)cc3)CN2[C@H]1c1ccc(Br)cc1`, in assay [4], the Potency was 3.29 µM (active). For the same compound, the Potency entry in assay [3] is “inactive”.
Regarding `COC(=O)C1=C[C@H]([C@@H](C)[C@H](OC)c2ccccc2Br)[C@H]2c3ccccc3O[C@@H]12`, the Potency entry in assay [4], in assay [2] and in assay [3] was “inactive” in each case.
Regarding `COC(=O)CC=C1c2ccccc2[C@@H](O)[C@@H]1C`, the Potency entry in assay [2] and in assay [3] was “inactive” each time.
As for `CCN1C(=NCCc2c[nH]c3ccccc23)NC(c2cccc(F)c2)C(C(=O)OC)=C1C` (stereo not given), the Potency result in assay [4], in assay [2] and in assay [3] was “inactive” each time.
For `COC(=O)C1=C(C)N(Cc2ccccc2)C(=O)NC1CCc1ccccc1` (stereo not given), the Potency entry in assay [4], in assay [2] and in assay [3] was “inactive” each time.
With `CCN1C(=NCCc2ccccn2)NC(c2cccs2)C(C(=O)OC)=C1C` (stereo not given), the Potency result in assay [4], in assay [2] and in assay [3] was “inactive” in each case.
With `C=CCN=C1NC(c2cccc(C(F)(F)F)c2)C(C(=O)OC)=C(C)N1CC` (stereo not given), the Potency result in assay [4], in assay [2] and in assay [3] was “inactive” throughout.
Regarding `CC(C)=CCN1C(=O)[C@]2(O[C@H](COc3ccccc3)CC3=C2CCC3)c2ccccc21`, the Potency in assay [4] is 1.69 µM (active). The Potency entry in assay [3] was “inactive”.
Regarding `Cc1cc2c(c(=O)n1Cc1ccccc1)[C@H]1O[C@](c3ccsc3)(Cc3ccccc31)O2`, the Potency result in assay [2] and in assay [3] was “inactive” each time.
For `COC(=O)c1ccc(CN2C(=O)[C@@]3(CC(C)=CC[C@@H](COc4ccccc4)O3)c3c(Br)cccc32)cc1`, the Potency in assay [4] is 1.51 µM (active). Also, the Potency entry in assay [3] was “inactive”.
Turning to `COc1ccc2c(c1)C[C@@H](C)O[C@]21C(=O)Nc2ccccc21`, the Potency entry in assay [4] and in assay [3] was “inactive” in each case.
For `COc1cccc([C@H]2Oc3ccc(OC)cc3C(=NO[C@H](C)c3cn([C@H](CO)Cc4ccccc4)nn3)[C@H]2O)c1`, the Potency entry in assay [4], in assay [2] and in assay [3] was “inactive” each time.
`C[C@H]1C[C@@H](C)O[C@@]2(C1)C(=O)N(Cc1ccc(F)cc1)c1ccccc12`: the Potency entry in assay [4], in assay [2] and in assay [3] was “inactive” throughout.
With `COc1ccc(O[C@H]2C=C[C@@H](c3ccccc3)O[C@H]2COC(=O)CCC(C)=NOCC[C@@H]2C=C[C@H](OC(C)=O)[C@@H](COC(C)=O)O2)cc1`, the Potency result in assay [4], in assay [2] and in assay [3] was “inactive” each time.
For `COC(=O)C1=C(C)N(CC2CC2)C(N(C)Cc2ccc(OC)cc2)=NC1c1ccccc1` (stereo not given), the Potency result in assay [4] and in assay [3] was “inactive” each time.
As to `COC(=O)C1=C(C(=O)OC)[C@@H]2N(C)c3ccccc3[C@@]23C[C@@H](CO)N(C(=O)NC2CCCC2)C3=N1`, the Potency in assay [4] was 1.9 µM (active). Moreover, in assay [3], the Potency result was “inactive”.
`COc1cccc([C@H]2NC(=O)C[C@@H]3C[C@@H](C)[C@@H](c4cccc(OC)c4)N3C(=O)C=CC[C@@H]2C)c1`: the Potency entry in assay [2] and in assay [3] was “inactive” each time.
Take `CCN1C(=S)NC(c2cccs2)C(C(=O)OC)=C1C` (stereo not given): the Potency entry in assay [4], in assay [2] and in assay [3] was “inactive” throughout.
As to `COc1cccc([C@@H]2Oc3ccc(Br)cc3C(=O)[C@@H]2O)c1`, the Potency entry in assay [4], in assay [2] and in assay [3] was “inactive” throughout.
For the compound `CCN1C(N(C)CCc2c[nH]c3ccccc23)=NC(c2cccc(C(F)(F)F)c2)C(C(=O)OC)=C1C` (stereo not given), the Potency result in assay [4], in assay [2] and in assay [3] was “inactive” throughout.
Take `COC(=O)C1=C(C)N(Cc2ccccc2)C(=NCc2ccc(OC)cc2)NC1c1cccc(F)c1` (stereo not given): the Potency result in assay [4] and in assay [3] was “inactive” each time.
Turning to `C=CCN=C1N[C@H](c2ccc(Br)cc2)C(C(=O)OC)=C(C)N1Cc1ccccc1`, the Potency result in assay [4] and in assay [3] was “inactive” each time.
As to `COC(=O)CC1c2ccccc2C=C(C=Cc2ccc3c(c2)OCO3)N1C(=O)OC` (stereo not given), the Potency in assay [4] is 1.69 µM (active). The Potency result in assay [3] was “inactive”.
With `c1ccc(CNc2oc(-c3ccccc3)nc2-c2cccc3ccccc23)cc1`, the Potency in assay [4] is 3.29 µM (active). For the same compound, the Potency result in assay [3] is “inactive”.
The corresponding values for `CCN1C(=NCc2ccc3c(c2)OCO3)NC(c2ccccc2)C(C(=O)OC)=C1C` (stereo not given) are “inactive” and “inactive”.
As for `O=C1C2=C(C(=O)c3ccccc31)[C@H]1O[C@](c3ccsc3)(Cc3c1ccc1ccccc31)O2`, the Potency result in assay [4], in assay [2] and in assay [3] was “inactive” each time.
In the case of `COC(=O)C1=C(C)N(Cc2ccccc2)C(=NCCc2c[nH]c3ccccc23)NC1c1cccc(F)c1` (stereo not given), the Potency entry in assay [4], in assay [2] and in assay [3] was “inactive” throughout.
Regarding `CCN1C(=NCc2cccc(C(F)(F)F)c2)NC(c2ccccc2)C(C(=O)OC)=C1C` (stereo not given), the Potency entry in assay [4] and in assay [3] was “inactive” in each case.
Take `CC(C)(C)OC(=O)C1=NOC2(C=CC(=O)C=C2)C1`: the activity change, negative = inhibition in assay [5] was -5.68% [at 11.4 µM]; in assay [6] it was -24.2% [at 11.4 µM]; in assay [7], -10.1% [at 11.4 µM]. Further, the activity, negative = inhibition in assay [8] was 0.0773% [at 11.4 µM]. In addition, the Potency entry in assay [4] and in assay [2] was “inactive” throughout. Further, the Potency in assay [3] is 0.376 µM (active).
With `COC(=O)[C@@H]1CC[C@H](C)[C@@H](c2ccc(C)cc2)N1C(=O)c1ccc(C=NO[C@H](C)CN2CCCc3nc(C)c(C)cc32)cc1`, in assay [2], the Potency was 1.51 µM (active). Also, the Potency entry in assay [3] was “inactive”.
For `COC1=C(C(=O)c2ccccc2)C(=O)[C@@]2(CC=C(C)C)C[C@@H]([S+](=O)([O-])c3ccccc3)C(C)(C)[C@@]1(CC=C(C)C)C2=O`, the Potency in assay [4] is 1.9 µM (active). In assay [3], the Potency entry is “inactive”.
As for `COC(=O)c1ccc(CN2C(=O)[C@@]3(CC(C)=CC[C@@H](C)O3)c3ccccc32)cc1`, the Potency entry in assay [4], in assay [2] and in assay [3] was “inactive” each time.
